TSHR ag: qHTS Assay for Agonists of the Thyroid Stimulating Hormone Receptor; HEK293-CNG-TSHR cells (CNG channel as cAMP sensor), membrane potential dye, cAMP; actives 0.48% (n = 73,000); AID 926, 2007; Thyrotropin receptor (Homo sapiens), P16473; Potency, µM (highest dose often 57.1 µM), for inactives: at the top dose activation, hits mostly activators; active means well fitted activation curve with a large enough effect in the main read-out, with a control signal flat, not every such curve was filed as active; inconclusive means small, poorly fitted or top-dose-only effect, or a change in a side signal; inactive means no such curve, though single readings can be large or run the other way; % of control where 0% means no effect;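 further: the control signal comes from parental cells without the receptor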
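HEK 293 cells stably expressing TSHR and a modified CNG channel, with CNG-only parental cells as counterscreen, were preloaded 60 min at room temperature with membrane potential dye containing 100 uM RO 20-1724. Compound exposure was 30 min, and depolarization was read as fluorescence at 590 nm.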
Caspase-7 inhib: qHTS Assay for Allosteric/Competitive Inhibitors of Caspase-7; P55210; recombinant caspase-7, Ac-DEVD-AFC fluorescence rate; Potency, µM (doses to about 57.5 µM), for the others: at the highest dose activity change, negative = inhibition, hits mostly inhibitors; actives 0.02% (n = 75,000); AID 889, 2007; active means well fitted inhibition curve with a large enough effect in the main read-out, with a control signal flat, not every such curve was filed as active; inconclusive means small, poorly fitted or top-dose-only effect, or a change in a side signal; further: % of control where 0% means no effect
ALOX15 inhib: qHTS Assay for Inhibitors of 15-hLO (15-human lipoxygenase). Polyunsaturated fatty acid lipoxygenase ALOX15 (Homo sapiens), P16050. actives 1.4% (n = 74,000). Potency, µM (series often up to 57.1 µM), without a hit: at the highest dose activity change, negative = inhibition, most hits filed as inhibitors. AID 887, 2007. purified 15hLO-1, xylenol orange hydroperoxide absorbance; further: on the % scale 0 is the no-effect control and ±100 the full control effect; nearly all actives have a fitted effect of over 55% in size
Target sequence (P16050 whole entry, looked up): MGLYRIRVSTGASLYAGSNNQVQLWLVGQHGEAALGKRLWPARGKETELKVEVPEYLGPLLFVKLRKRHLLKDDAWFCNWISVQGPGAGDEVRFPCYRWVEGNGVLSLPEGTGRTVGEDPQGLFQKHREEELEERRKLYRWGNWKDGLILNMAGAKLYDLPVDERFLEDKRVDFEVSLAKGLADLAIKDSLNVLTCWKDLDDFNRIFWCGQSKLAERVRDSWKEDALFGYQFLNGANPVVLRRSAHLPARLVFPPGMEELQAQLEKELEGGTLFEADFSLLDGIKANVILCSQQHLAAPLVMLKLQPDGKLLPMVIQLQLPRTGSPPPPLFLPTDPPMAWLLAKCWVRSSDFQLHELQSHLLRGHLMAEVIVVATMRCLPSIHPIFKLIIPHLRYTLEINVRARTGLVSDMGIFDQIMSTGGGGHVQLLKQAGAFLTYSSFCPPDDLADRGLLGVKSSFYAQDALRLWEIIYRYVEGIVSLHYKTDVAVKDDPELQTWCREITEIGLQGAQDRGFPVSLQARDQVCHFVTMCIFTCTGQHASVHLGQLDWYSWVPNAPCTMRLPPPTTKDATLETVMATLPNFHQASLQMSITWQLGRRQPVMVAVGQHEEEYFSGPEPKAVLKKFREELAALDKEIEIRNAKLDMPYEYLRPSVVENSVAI
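Inhibition is scored from a chromogenic endpoint. After 15 min enzyme-compound contact, arachidonic acid (50 uM final) reacts 6 min with 40 nM 15hLO-1 at room temperature, then Fe-XO reagent is added for 30 min and absorbance ratio recorded.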
Casp1 inh: qHTS Assay for Allosteric/Competitive Inhibitors of Caspase-1 | actives 0.03% (n = 75,000) | P29466 | AID 900, 2007 | Caspase-1 enzyme, Ac-WEHD-AFC fluorogenic rate | Potency, µM (top dose mostly 57.5 µM), without a hit: at the highest dose activity change, negative = inhibition, usual class: inhibitors;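 further: plate controls were vehicle for no effect and no substrate for full effect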
ERK AVP block: qHTS Assay for Inhibitors of the ERK Signaling Pathway using a Homogeneous Screening Assay. HEK293-V1b, vasopressin-stimulated pERK AlphaScreen. Potency, µM (titrated, usually from 57.5 µM), for inactives: at the top dose activity, negative = inhibition, actives largely listed as inhibitors. actives 0.99% (n = 72,000); further: on the % scale 0 is the no-effect control and ±100 the full control effect; nearly all actives have a fitted effect of over 55% in size
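V1b-HEK293 cells; cpd 30 min 37C; 25 nM vasopressin 5 min; lyse 10 min; AlphaScreen beads 5 hr RT. Normalized to DMSO basal and 25 nM vasopressin; AC50 by Hill fit.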
HEK293 cAMP ctrl: qHTS Assay for Agonists of the Thyroid Stimulating Hormone Receptor: Activators of Intracellular cAMP Concentrations in Parental HEK 293. parental HEK293 CNG cAMP sensor, membrane potential fluorescence. Potency, µM (doses to about 57.1 µM), inactives show at the top dose activation, most hits filed as activators. actives 2.5% (n = 73,000). AID 938, 2007; further: % of control where 0% means no effect; nearly all actives have a fitted effect of over 55% in size
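Parental HEK 293 cells stably expressing a cAMP-gated CNG channel were loaded with membrane potential dye containing 100 uM RO 20-1724 for 60 min. Compound added for 30 min; depolarization read as fluorescence intensity at 590 nm.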
* marks the source's active call; other numbers are inactive results; ? = inconclusive; · = not tested or not shown; [ ] = remark or other dose. A selection: hits, their analogues and other compounds. The true share with any hit is near 4.8%. Unless noted, the call rests on the fitted dose curve; in most records, active means well fitted curve in the direction sought with a large enough effect; inconclusive means small, poorly fitted or top-dose-only effect, or another doubt; inactive means no such curve, though single readings can be large; an effect the other way counts as inactive or inconclusive. Potency means the concentration at half of the fitted maximal effect.

SMILES	TSHR ag	Caspase-7 inhib	ALOX15 inhib	Casp1 inh	ERK AVP block	HEK293 cAMP ctrl
CCOC(=O)c1ccc(Oc2nc(SC)nc(N(C)C)n2)cc1	?	-4%	-13%[11.4 µM]	-3%	71%	3.2µM*
O=C(COC(=O)c1ccccc1)NCc1ccco1	-1%	1%[0.00368 µM]	-26%	1%	0%	9%
CCCc1cc(C(=O)N(C2CCCCC2)C2CCCCC2)no1	20µM*	-1%	-7%	1%	19%	25%
Cc1ccc(Oc2ccc(NC(=O)c3ccco3)cc2)cc1	·	-4%	?	-3%	?	27%
CSc1ccccc1NC(=O)COc1ccc(S(=O)(=O)N2CCCC2)cc1	8%	-4%	-6%	2%	-7%	19%
CCc1cc(=O)oc2cc(C)cc(O)c12	-9%	3%	-8%	1%	25µM*	6%
Cc1oc(-c2ccc(F)cc2)cc1-c1nn2c(-c3ccco3)nnc2s1	?	1%	?	0%	-15%	?
O=c1cnc2cnc(Oc3ccccc3)nc2n1Cc1cccs1	?	-2%	-12%	-6%	-17%	20µM*
COc1ccccc1CNc1nc(-c2ccccc2CN(C)C)nc2ccccc12	?	-1%	-3%	-2%	21%	?
COCC(=O)Nc1sc2c(c1C(=O)OC)CCC(C)C2 (stereo not given)	10%	2%	25µM*	-1%	?	13%
N#C/C(=C\c1ccc(O)c(O)c1)C(=O)NCCCCc1ccccc1	-5%	-8%	1.6µM*	-2%	40µM*	8%
Oc1ccccc1C1Nc2cccc3cccc(c23)N1	-35%	-11%	20µM*	-8%	9%	-25%
CC(C)C(=O)Nc1ccc(N2CCN(S(C)(=O)=O)CC2)cc1	5%[11.4 µM]	1%	-2%	0%	6%	0%
O=c1c(-c2ccccc2)nc2cnc(Nc3ccccc3)nc2n1Cc1cccs1	0%	?	-14%	·	20%	13%
CCC(=O)Nc1cccc(NC(=O)CSc2nnc(C(C)C)n2CC)c1	?	4%	-1%	-2%	11%	13µM*
CCN1CCCC1Cn1c(-c2ccccc2)nc2c(N(CCOC)CCOC)nc(C)nc21 (stereo not given)	?	-2%	-9%	-6%	10%	?
CC1CCCC(NC(=O)COC(=O)Cc2cn3ccsc3n2)C1C (stereo not given)	?	-12%	-7%	-4%	-3%	32µM*
Cn1cccc1Cc1nnc(SCC(=O)Nc2ccccc2F)n1CCc1ccccc1	20%	-7%	16µM*	-4%	?	23%
COc1cc(/C=C(/C#N)c2ccc(F)cc2)ccc1OCc1ccc(C(=O)O)o1	-3%	-3%	-5%	-3%	-4%	18%
Cn1nc(C(=O)NCc2cccnc2)c2ccccc2c1=O	5%	-1%	7%	-1%	-5%	-1%
C[C@@H](C(=O)O)[C@H]1C[C@]1(C)[C@H](NC(=O)OCc1ccccc1)c1ccccc1	?	0%	·	1%	18%	?
COC(=O)c1ccccc1NC(=O)NCc1ccco1	9%	-2%	7%	0%	?	5%
COc1ccccc1CNc1ccc(N2CCCCC2)cc1	?	0%	16µM*	-5%	16µM*	?
O=C(c1ccco1)N1CCN(S(=O)(=O)c2ccc(S(=O)(=O)NC3CCCCC3)cc2)CC1	?	-1%	6%	-2%	-9%	1.6µM*
CCCn1c(NCc2cc(OC)ccc2OC)nc2ccccc21	14%	?	-2%	·	12%	37%
SMILES	TSHR ag	Caspase-7 inhib	ALOX15 inhib	Casp1 inh	ERK AVP block	HEK293 cAMP ctrl
COc1ccc(-c2nnc(COc3ccc4ccccc4c3)o2)cc1OC	?	-3%	-11%[11.4 µM]	-5%	?	4µM*
O=C1CC(c2ccc(O)c(O)c2)Oc2cc(O)cc(O)c21 (stereo not given)	·	1%	10µM*	3%	?	·
CCCn1c(NC(=O)c2ccc(C)cc2)nc2ccccc21	?	-2%	9%	-1%	1%	25µM*
COc1ccccc1CNc1ccnc(-c2cccc(C#N)c2)n1	22%	-8%	-3%	-9%	32µM*	26%
O=C(Nc1ccc(F)cc1)N(CCCN1CCOCC1)Cc1cc2cc3c(cc2[nH]c1=O)OCCO3	?	1%	-10%	-2%	-20%	?
CCCOc1ccc(Br)cc1-c1cc(-c2ccc(Cl)cc2)[nH]c1-c1ccncc1	0%	-1%	?	4%	9%	2%
CN(C)C(=O)c1ccc(-c2cncnc2N2CCNCC2)cc1	?	-3%	-6%	-6%	-2%	?
O=C(C1CCN(S(=O)(=O)c2cccc3cccnc23)CC1)N1CC=C(c2ccccc2)CC1	?	-2%	?	-5%	25µM*	?
c1ccc(OCCSc2nnnn2C2CCCCC2)cc1	?	-3%	5%	-3%	-4%	25µM*
O=C(COc1ccccc1)N1CCN(c2ncnc3c2cnn3-c2ccccc2)CC1	20%	1%	-3%	-2%	25µM*	9%
Cc1cnc(CNc2ncnc3ccc(-c4ccccc4C)cc23)cn1	?	-6%	2%	-3%	-29%	?
CCOC(=O)Cc1csc(NC(=O)CSc2ncnc3c2cnn3-c2ccccc2Cl)n1	?	0%	-13%	-8%	40µM*	?
O=C(CCCOc1ccccc1)N1CCN(c2ccccn2)CC1	?	0%	-4%	0%	25µM*	?
C[N+]1(CCC[N+]2(C)C[C@H]3[C@H](C2)[C@H]2C=C[C@@H]3CC2)CCOCC1 (stereo not given in full)	-6%[11.4 µM]	0%[11.5 µM]	?	0%[11.5 µM]	9%[11.5 µM]	-11%[11.4 µM]
COC(=O)c1cc(COc2ccc3ccc(=O)oc3c2)c(C)o1	25%	-2%	-1%	-2%	-7%	11%
Cc1cc2cc(CNC(=O)c3cccs3)ccc2n1C	4%	-9%	16µM*	-6%	13%	-4%
O=C(Cn1cnc2ccccc2c1=O)N(Cc1ccco1)c1ccc(O)cc1	19%	-1%	1%	0%	·	-11%
O=c1cc(-c2cc(O)c(O)c(O)c2)oc2cc(O)cc(O)c12	·	-9%	2.5µM*	-4%	-44%	·

Assay outcomes from PubChem BioAssay.
